The values that follow come from article PMC5540273 (PLoS ONE, 2017).

Read-outs that look alike come from different tables or passages of the source.

The test system of one test is T1, GRK3.
T1 construct: gene ADRBK2
The note with it: concentration: 1 μM, replicates: in singlicate; n = 1.

The next test deals with GRK4. The note with it: concentration: 1 μM, replicates: in singlicate; n = 1.
In a further test the test system is GRK7. The note with it: concentration: 1 μM, replicates: in singlicate; n = 1.
For another test, the system named is GSK3A. The note with it: concentration: 1 μM, replicates: in singlicate; n = 1.
The next test concerns GSK3B. As to conditions: n = 1.
The next test relates to T2, HASPIN.
T2 construct: gene GSG2
As to conditions: concentration: 1 μM, replicates: in singlicate; n = 1.

A further test deals with HCK. As to conditions: concentration: 1 μM, replicates: in singlicate; n = 1.
In a further test the test system is HIPK1. As to conditions: concentration: 1 μM, replicates: in singlicate; n = 1.
The test system of another test is HIPK2. The note with it: concentration: 1 μM, replicates: in singlicate; n = 1.
For another test, the system named is HIPK3. As to conditions: concentration: 1 μM, replicates: in singlicate; n = 1.
The next test relates to HIPK4. The note with it: concentration: 1 μM, replicates: in singlicate; n = 1.
The subject of another test is HPK1. As to conditions: concentration: 1 μM, replicates: in singlicate; n = 1.
For the next test, the system named is HUNK. The note with it: concentration: 1 μM, replicates: in singlicate; n = 1.
The subject of the next test is ICK. The note with it: concentration: 1 μM, replicates: in singlicate; n = 1.
A further test concerns IGF1R. The note with it: concentration: 1 μM, replicates: in singlicate; n = 1.
The next test concerns T3, IKK-alpha.
T3 construct: gene CHUK
As to conditions: concentration: 1 μM, replicates: in singlicate; n = 1.

A further test concerns T4, IKK-beta.
T4 construct: gene IKBKB
The note with it: concentration: 1 μM, replicates: in singlicate; n = 1.

The subject of another test is T5, IKK-epsilon.
T5 construct: gene IKBKE
The note with it: concentration: 1 μM, replicates: in singlicate; n = 1.

A further test deals with INSRR. As to conditions: concentration: 1 μM, replicates: in singlicate; n = 1.
Another test concerns INSR. As to conditions: concentration: 1 μM, replicates: in singlicate; n = 1.
Where [1] appears, read: concentration: 1 μM, replicates: in singlicate.
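Also: KINOMEscan kinase panel screen.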

As for `FC(F)(F)c1ccccc1-c1cc(-c2c[nH]nc2-c2ccccn2)ccn1` [GW679396], the “%Inh” value in the test on GRK3 was 14%; in the test on GRK4, 0%; in the test with GRK7, 0%; in the test with GSK3A, 2%; with GSK3B (setting [1]), 12%; in the test on HASPIN it was 0%. For the same compound, the “%Inh” value came out at 0% in the test on HCK; 0% with HIPK1; 0% with HIPK2; 17% in the test on HIPK3; 0% in the test on HIPK4; 0% in the test with HPK1. For the same compound, the “%Inh” value in the test on HUNK stood at 0%; in the test with ICK, 3%; with IGF1R, 0%; with IKK-alpha, 0%; with IKK-beta, 0%; with IKK-epsilon, 100%. Also, the “%Inh” value in the test with INSRR and in the test with INSR was 0% each time.

`Cn1cnc2c(N)ncnc21` [SKF-97623]: the “%Inh” value is 26% with GRK3; 21% in the test with GRK4; 0% with GRK7; 0% in the test on GSK3A; 0% with GSK3B (setting [1]); 0% in the test with HASPIN. Further, the “%Inh” value with HCK is listed as 0%; in the test on HIPK1 it was 0%; with HIPK2, 11%; with HIPK3 it was 0%; in the test on HIPK4, 0%; with HPK1 it was 33%. In addition, the “%Inh” value is reported as 17% in the test with HUNK; 0% with ICK; 46% with IGF1R; 0% in the test with IKK-alpha; 0% with IKK-beta; 0% with IKK-epsilon. For the same compound, the “%Inh” value with INSRR and in the test with INSR was 0% throughout.

Take `O=C(Nc1n[nH]c2nc(-c3cccs3)c(Br)cc12)C1CC1` [SB-735297]: the “%Inh” value is 0% in the test on GRK3; 0% in the test on GRK4; 17% with GRK7; 93.8% with GSK3A; 52% in the test on GSK3B (1 µM); 0% in the test on HASPIN. Also, the “%Inh” value in the test with HCK is on record as 0%; in the test on HIPK1, 27%; with HIPK2, 58%; in the test with HIPK3 it was 11%; with HIPK4, 10%; in the test on HPK1, 16%. Moreover, the “%Inh” value in the test on HUNK came out at 0%; in the test with ICK, 24%; in the test on IGF1R, 0%; in the test with IKK-alpha it was 0%; with IKK-beta, 9%; in the test on IKK-epsilon it was 0%. Also, the “%Inh” value in the test with INSRR and in the test with INSR was 0% each time.

For the compound `CS(=O)(=O)CCNCc1nc(-c2ccc3ncnc(Nc4ccc(OCc5ccccc5)c(Cl)c4)c3c2)cs1.Cl` [GW582764], the “%Inh” value was 99.4% in the test on GRK3; 4% with GRK4; 0% in the test on GRK7; 20% in the test on GSK3A; 3% in the test on GSK3B (setting [1]); 32% in the test on HASPIN. In addition, the “%Inh” value was 0% in the test on HCK; 0% with HIPK1; 0% in the test on HIPK2; 0% in the test with HIPK3; 0% in the test with HIPK4; 44% with HPK1. In addition, the “%Inh” value in the test on HUNK is 5%; in the test with ICK, 0%; in the test on IGF1R, 4%; in the test with IKK-alpha it was 28%; with IKK-beta, 5%; in the test on IKK-epsilon, 0%. Besides, the “%Inh” value with INSRR and in the test with INSR was 0% each time.

Turning to `Cn1cncc1-c1cc2c(Nc3ccc(OCc4ccccc4)cc3)ncnc2cn1` [GW281179], the “%Inh” value with GRK3 came out at 33%; in the test with GRK4, 0%; with GRK7 it was 0%; in the test with GSK3A it was 8%; in the test on GSK3B (setting [1]), 11%; with HASPIN, 0%. For the same compound, the “%Inh” value in the test with HCK stood at 0%; in the test on HIPK1, 0%; in the test on HIPK2, 0%; in the test with HIPK3, 0%; in the test on HIPK4, 0%; in the test on HPK1, 25%. The “%Inh” value with HUNK is 8%; in the test with ICK, 5%; in the test on IGF1R it was 4%; in the test with IKK-alpha, 0%; in the test with IKK-beta, 6%; in the test on IKK-epsilon, 4%. The entries for the “%Inh” value with INSRR and in the test with INSR were 0% and 2%, respectively.

For the compound `CNCc1ccc2nc(NC(=O)c3ccc(C(C)(C)C)cc3)cn2c1`, the “%Inh” value with GRK3 worked out at 36%; with GRK4, 0%; in the test on GRK7, 10%; in the test with GSK3A it was 3%; in the test with GSK3B (setting [1]) it was 11%; in the test with HASPIN, 5%. Moreover, the “%Inh” value with HCK was 3%; in the test with HIPK1, 17%; in the test on HIPK2 it was 13%; with HIPK3, 17%; in the test with HIPK4 it was 5%; with HPK1, 12%. For the same compound, the “%Inh” value in the test on HUNK is given as 19%; with ICK it was 27%; in the test on IGF1R it was 0%; in the test on IKK-alpha, 8%; in the test on IKK-beta it was 6%; with IKK-epsilon, 15%. Moreover, the “%Inh” value amounted to 2% with INSRR and 9% in the test with INSR.

As for `O=c1cc(N2CCOCC2)nc2n(Cc3cccc(Cl)c3Cl)c3ccccc3n12` [GSK2299009], the “%Inh” value amounted to 0% in the test on GRK3; 25% in the test with GRK4; 0% with GRK7; 5% in the test with GSK3A; 14% with GSK3B (setting [1]); 0% in the test on HASPIN. Further, the “%Inh” value in the test with HCK was 0%; with HIPK1 it was 9%; in the test on HIPK2 it was 0%; in the test with HIPK3, 19%; with HIPK4 it was 0%; in the test on HPK1 it was 19%. The “%Inh” value was found to be 0% in the test with HUNK; 14% in the test with ICK; 5% in the test on IGF1R; 0% in the test with IKK-alpha; 0% with IKK-beta; 37% in the test on IKK-epsilon. For the same compound, the figures for the “%Inh” value with INSRR and with INSR were 7% and 0%, respectively.

`O=C1NC(=O)C(c2ccc(Cl)cc2)=C1Nc1ccc(O)cc1` [SB-340867]: the “%Inh” value with GRK3 is reported as 0%; in the test on GRK4 it was 0%; in the test on GRK7 it was 0%; in the test on GSK3A, 29%; with GSK3B (1 µM), 0%; with HASPIN it was 9%. Further, the “%Inh” value in the test on HCK is 0%; with HIPK1, 0%; with HIPK2 it was 0%; with HIPK3, 0%; in the test with HIPK4, 0%; in the test with HPK1 it was 35%. Moreover, the “%Inh” value in the test with HUNK, in the test with ICK, in the test with IGF1R, in the test with IKK-alpha, with IKK-beta and in the test with IKK-epsilon was 0% each time. Moreover, the “%Inh” value in the test with INSRR and in the test on INSR was 0% throughout.
